NS1 inh – inhibitors of influenza NS1 protein function | Potency, µM (titrated, usually from 46.1 µM) | actives 0.4% (n = 270,000) | AID 2326; calls by dose curve; further: actives are rising curves; nearly all actives have a fitted effect of over 50% in size
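S. cerevisiae expressing influenza A NS1, grown in glucose, washed, then diluted 1:100 into pH 6.0 -URA galactose medium with 23 nl compound. Growth recovery read as OD600; NS1-free strain serves as control.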
SARS PLpro yeast – inhibitors of SARS-CoV papain-like protease in yeast. S. cerevisiae expressing SARS-CoV PLpro, growth rescue. Potency, µM (titrated, usually from 32.9 µM), actives largely listed as activators. actives 0.19% (n = 330,000). AID 485353; calls by dose curve; further: nearly all actives have a fitted effect of over 55% in size
FBPA Giardia inh – blocks Giardia fructose-bisphosphate aldolase activity; AID 2451; purified Giardia FBPA; Potency, µM (titrated, usually from 59.6 µM), usual class: inhibitors; actives 0.71% (n = 290,000); A8B2U2; further: nearly all actives have a fitted effect of over 55% in size
Target sequence (A8B2U2 whole entry, looked up): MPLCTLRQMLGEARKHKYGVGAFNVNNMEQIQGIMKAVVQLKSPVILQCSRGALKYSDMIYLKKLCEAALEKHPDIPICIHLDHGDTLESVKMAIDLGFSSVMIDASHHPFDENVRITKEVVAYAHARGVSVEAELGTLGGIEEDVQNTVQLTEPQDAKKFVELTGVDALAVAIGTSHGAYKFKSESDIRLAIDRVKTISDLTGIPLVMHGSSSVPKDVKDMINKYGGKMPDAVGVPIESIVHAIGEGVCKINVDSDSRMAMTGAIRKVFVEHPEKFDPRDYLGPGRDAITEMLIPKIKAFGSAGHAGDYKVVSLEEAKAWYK
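40 nM FBPA preincubated 10 min at RT with compound (up to 57.5 uM final), then substrate plus GAPDH/TPI/NAD/arsenate coupling and diaphorase/resazurin added. Fluorescence read after 20 min at RT, 525/598 nm.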
AmpC detergent – inhibitors of E. coli AmpC beta-lactamase with detergent; AmpC hydrolysis of nitrocefin, absorbance 480 nm, 0.01% Triton; Potency, µM (titrated, usually from 114 µM), usual class: inhibitors; actives 0.041% (n = 370,000); AID 485294; further: nearly all actives have a fitted effect of over 25% in size
Target sequence (P00811 whole entry, looked up): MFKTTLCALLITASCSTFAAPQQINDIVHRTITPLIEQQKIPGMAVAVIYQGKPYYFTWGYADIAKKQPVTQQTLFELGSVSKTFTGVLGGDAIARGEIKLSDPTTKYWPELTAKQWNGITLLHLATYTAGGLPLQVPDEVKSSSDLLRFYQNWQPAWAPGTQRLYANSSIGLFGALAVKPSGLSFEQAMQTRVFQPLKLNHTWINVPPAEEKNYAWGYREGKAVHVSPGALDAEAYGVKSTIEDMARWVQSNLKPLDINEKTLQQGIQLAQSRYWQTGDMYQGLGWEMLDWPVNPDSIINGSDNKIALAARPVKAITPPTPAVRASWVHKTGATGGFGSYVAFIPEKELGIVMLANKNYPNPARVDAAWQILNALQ
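AmpC (5.3 nM in the dispensed reagent) in 20 mM phosphate pH 7.0 with 0.01% (detergent screen) or 0.0001% Triton X-100 was preincubated with compounds for 15 min at room temperature. Nitrocefin was then added from an 800 uM solution, and hydrolysis was followed at 480 nm.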
AmpC no deterg – inhibitors of E. coli AmpC beta-lactamase without detergent | AID 485341 | actives 0.52% (n = 330,000) | AmpC nitrocefin hydrolysis, absorbance 480 nm, 0.0001% Triton | Potency, µM (series often up to 57.1 µM), most hits filed as inhibitors; further: nearly all actives have a fitted effect of over 20% in size
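20 mM phosphate pH 7.0 + 0.01% (detergent screen) or 0.0001% Triton X-100; 5.3 nM AmpC reagent; cpd preinc 15 min RT; nitrocefin (800 uM stock) to start; A480 q20 s × 4 min; Activity was normalised to no-enzyme and no-compound control wells.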
A number is an active result; – = inactive; ? = inconclusive; · = no result shown; ! = a repeat was not active. Only some compounds are listed: those with a hit (about 1.4% of all), similar ones and a draw of the others. Unless noted, the call rests on the fitted dose curve; in most records, active means well fitted curve in the direction sought with a large enough effect; inconclusive means small, poorly fitted or top-dose-only effect, or another doubt; inactive means no such curve, though single readings can be large; an effect the other way counts as inactive or inconclusive.

SMILES | NS1 inh | SARS PLpro yeast | FBPA Giardia inh | AmpC detergent | AmpC no deterg
Cc1ccc(C(=O)c2c(C)oc3c2C(=O)C(=O)c2ccccc2-3)cc1 | – | – | 0.63µM | – | –
O=C1CCC/C(=N/NC(=O)c2ccc(NS(=O)(=O)c3cccs3)cc2)C1 | · | – | – | – | ?
CCOc1ccccc1CNS(=O)(=O)c1ccc2c(c1)C(C)(C)C(=O)N2C | – | – | – | ? | –
COc1ccccc1C(=O)NNC(=O)c1ccc(NS(=O)(=O)c2cccs2)cc1 | – | – | · | – | –
S=c1[nH]nc(Nc2cccc3ccccc23)s1 | – | – | – | – | 28.2µM
CCCOc1ccc(NC(=O)C2CC(=O)N/C(=N/N=C(C)/C=C/c3ccc(N(C)C)cc3)S2)cc1 (stereo not given) | ? | – | – | – | –
CC(=O)NNC(=S)NC(=O)c1ccc(C)cc1 | – | – | – | – | –
CCNC(=S)N/N=C/c1cc(C)n(-c2ccc(Cl)cc2)c1C | · | – | – | – | 28.2µM
CC(=O)Nc1ccc(S(=O)(=O)N2CCSC2c2ccc(Cl)cc2)cc1 (stereo not given) | – | – | – | – | –
O=C(NN=Cc1ccccc1OC(F)F)c1ccc(NS(=O)(=O)c2cccs2)cc1 | · | ? | · | · | 16µM
N#Cc1c(Cl)nsc1NN | · | – | – | – | 1.4µM
Cc1cccc(NC(=O)CCN2C(=O)c3ccccc3C2=O)c1 | – | – | – | – | –
Cc1cc(C)cc(NC(=S)NCc2ccc3[nH]c4c(c3c2)CCCC4)c1 | – | – | – | – | 31.6µM
COc1ccc2nc(Nc3nc(CSc4nnnn4-c4ccccc4)cc(=O)[nH]3)nc(C)c2c1 | – | – | – | – | –
CSCCC(NC(=O)c1ccccc1Br)C(=O)NNC(=O)c1csc(N2CCOCC2)n1 (stereo not given) | · | – | · | – | –
COc1cccc2c1Oc1nc(-c3ccccc3)nc(SCC(=O)Nc3ccccc3)c1C2 | · | · | · | – | ·
CC(=O)c1ccc(NC(=S)Nc2cccc3cnccc23)cc1 | – | – | 1.99µM | – | –
N/C(COc1ccccc1)=N\NS(=O)(=O)c1ccccc1 | – | – | – | – | 0.16µM
Cc1[nH]c2ccccc2c1/C=N/NC(=O)C1CC1(c1ccccc1)c1ccccc1 (stereo not given) | – | – | – | – | 11.2µM
Nc1ncnc2c1ncn2C1CCCC1 | – | · | – | – | –
Nc1ccc(O)cc1C(=O)OCC(=O)C12CC3CC(CC(C3)C1)C2 | – | – | ? | – | 13µM
O=C(Cn1c(=O)c2cccn2c2ccc(F)cc21)Nc1cccc(F)c1 | · | · | · | – | ·
Cc1nc(N)sc1C(=O)N/N=C/c1cccnc1 | · | – | – | – | –
CN(C)C1=NCCN1CC1CCCCC1 | · | – | · | – | –
CCOC(=O)Cc1csc(NC(=O)CCSc2ccccc2)n1 | · | – | – | – | –
SMILES | NS1 inh | SARS PLpro yeast | FBPA Giardia inh | AmpC detergent | AmpC no deterg
COc1cc2oc(-c3ccccc3)cc(=O)c2cc1OC | · | · | – | · | ·
CCOC(=O)CCSCC(=O)Nc1cc(C)on1 | – | – | – | – | –
CCOC(=O)c1cc(NC(=O)N(CC)C2CCCCC2)c(C)nc1C | – | 14.1µM | – | – | –
COc1cc(OC)c(-c2c3cc(O)c(=O)cc-3oc3cc(O)c(O)cc23)cc1OC | – | 3.2µM | ? | ? | –
Cc1ccc(NC(=O)CN2C(=O)S/C(=C/c3ccc(O)c([N+](=O)[O-])c3)C2=O)cc1C | – | – | – | 50µM | –
CC(=O)NC(CCS(C)(=O)=O)C(=O)Nc1ccccc1 (stereo not given) | – | – | – | ? | 5µM
O=S1(=O)C=C(SCc2ccc(Cl)c(Cl)c2)Nc2ccccc21 | – | – | – | – | 18µM
Cc1cc(NC(=O)c2noc3c2CCc2ccccc2-3)n(-c2ccccc2)n1 | ? | – | – | – | 1µM
CCOc1ccc(C(=O)C2CCN(CC(=O)Nc3nccs3)CC2)cc1 | – | – | ? | – | –
Cc1cc(C)cc(NCc2cc(=O)oc3cc(-c4ccccc4)c(O)cc23)c1 | – | – | – | ? | –
COc1ccc(C(=O)Nc2ncc3c(n2)CC(C)CC3=O)cc1 (stereo not given) | – | – | – | – | –
O=C(N/N=C/c1cccnc1)/C(=C\c1cccs1)NC(=O)c1ccccc1 | – | – | – | ? | –
Cc1cc(C(=O)N/N=C/c2ccc([N+](=O)[O-])s2)c2ccccc2n1 | – | – | · | – | –
O=S(=O)(Nc1cc(Sc2ncn[nH]2)c(O)c2ccccc12)c1ccccc1 | · | – | 2µM | – | –
CSc1nc2c(c(=O)[nH]c(=O)n2C)n1CCCc1ccccc1 | – | – | – | – | –
Cc1c2cc(O)c(=O)cc-2oc2cc(O)c(O)cc12 | – | ? | 7.1µM | ? | ?
Cc1ccc(S(=O)(=O)N(C)c2ccc(OCC(=O)Nc3nnc(C4CC4)s3)cc2)cc1 | · | – | – | – | 14µM
C=CCN1C(=O)C(CC(=O)Nc2ccccc2F)S/C1=N\c1nccs1 (stereo not given) | – | – | – | – | –
Cc1ccc(C(=O)c2coc3c2C(=O)C(=O)c2ccccc2-3)cc1 | – | – | 2.8µM | – | –
CCC(C)COC(c1ccccc1)(c1ccccc1)C(Oc1nc(C)cc(C)n1)C(=O)O (stereo not given) | ? | – | – | – | –
CN(C)S(=O)(=O)c1ccc(C(=O)Nc2cc(S(=O)(=O)Nc3ccccc3Cl)ccc2N2CCCCC2)cc1 | ? | – | – | – | 3.16µM
CCCC(=O)Nc1nc(-c2ccc3c(c2)OCCO3)cs1 | – | – | – | ? | 11µM
Cc1oc2c(c1C(=O)c1ccc(Cl)cc1)C(=O)C(=O)c1ccccc1-2 | – | – | 0.89µM | – | –
O=C1CCCC2=C1C(c1ccc(O)c(O)c1)c1c(ccc3ncccc13)N2 (stereo not given) | · | – | 6.3µM | – | –
N[C@@H](C(=O)N[C@@H]1C(=O)N2C(C(=O)O)=C(Cl)CS[C@H]12)c1ccccc1 | – | – | 20µM! | – | –
SMILES | NS1 inh | SARS PLpro yeast | FBPA Giardia inh | AmpC detergent | AmpC no deterg
S=C(Nc1ccc2nccnc2c1)N1CCOCC1 | – | – | 14µM | – | –
O=C(Cn1cc2c(n1)CCCCC2)N1CCc2ccccc2C1 | – | – | – | ? | 0.56µM
CC(=O)NC(CCS(C)(=O)=O)C(=O)Nc1ccc(F)cc1Cl (stereo not given) | – | – | – | – | –
CC(C)c1ccc(/C=N/N2CCN(c3ccccn3)CC2)cc1 | – | – | – | – | –
COc1ccc(CN(C)CCc2ccccn2)cc1OC | – | – | 6.3µM | – | –
CCN(CC)c1nc(N2CCN(C)CC2)nc2ccccc12 | – | – | ? | – | –
